# How the values were obtained:
# Type in all cases: functional
# Plasmodium falciparum [1] = test: GSK_TCMDC: Inhibition of Plasmodium falciparum 3D7 in whole red blood cells, using parasite LDH activity as an index of growth. Test compounds present at 2uM
# Plasmodium falciparum [2] = test: GSK_TCMDC: Inhibition of Plasmodium falciparum Dd2 in whole red blood cells, using parasite LDH activity as an index of growth. Test compounds present at 2uM
# HepG2 = test: GSK_TCMDC: Percent inhibition of human HepG2 cell line. Test compounds present at 10uM.
SMILES,Inhibition (Plasmodium falciparum [1]) [%],Inhibition (Plasmodium falciparum [2]) [%],Inhibition (HepG2) [%]
COc1ccc(F)cc1-c1ccc(C(=O)N2CCCN(c3ccc(C(F)(F)F)cn3)CC2)cc1,100,100,4
COc1ccc2c(NN=Cc3ccccc3F)ccnc2c1,98,99,15
CCNc1cc(C(=O)N[C@@H](Cc2ccc(F)c(F)c2)[C@H](O)CNCc2cccc(OC)c2)cc(N2CCCCS2(=O)=O)c1.Cl,99,85,4
Br.CC(=O)Nc1nc(C)c(-c2csc(Nc3ccc(Cl)cc3)n2)s1,96,93,14
O=S(=O)(Nc1cccc(CCN2CCC(N3CCCCC3)CC2)c1)c1cccc2cccnc12,98,17,0
NC1CCCN(Cc2ccc(-c3ccc(-c4nc5cc(F)ccc5[nH]4)s3)cc2)C1.O=C(O)C(F)(F)F (stereo not drawn),100,98,40
CN(C)CCOc1cc(NC(=O)Nc2ccc(Oc3ccccc3)cc2)ccc1I.Cl,89,4,13
COc1ccc(Cc2cnc3nc(N)nc(N)c3c2C)cc1.Cl,90,96,65
Cc1nc2nc(N)nc(N)c2c(C)c1Cc1ccc(C(F)(F)F)cc1.Cl,96,22,57
N#Cc1ccc(-c2ccc(C(=O)NCCCCN3CCC(c4ccncc4)CC3)cc2)cc1,94,16,34
COc1ccc(C(=O)Nc2ccc(Cl)cc2C(=O)Nc2ccncc2)cc1,91,29,7

# — ChEMBL document CHEMBL1157539, “Thousands of chemical starting points for antimalarial lead identification” (Nature, 2010)
